Measured values taken from PubChem BioAssay AID1439 (NMMLSC, 2008).
Hit rate of the full screen: of about 220,000 compounds, about 770 (0.35%) were called active. Inconclusive results (about 15%) are left out. Cut-off read from the data, not from the text of the source: active = binding response below about 49% or above about 150%; inconclusive = no clear call, values can overlap the other calls; inactive = in between. Many of the other results were omitted from the sample, so actives are more common in it than they were.

What follows are compounds tested against Guanine nucleotide-binding protein G(o) subunit alpha (Homo sapiens) (UniProt P09471) (assay: RGS7-Galphao binding modulators, primary screen, biochemical, multiplexed bead flow cytometry (AID 1439;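 note: fluorescent Galphao held in activated GDP-AlF4 state binding bead-coupled RGS7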)). Conditions: at 10 µM, actives lie on both sides.
Guanine nucleotide-binding protein G(o) subunit alpha (Homo sapiens), sequence (P09471 whole entry, looked up): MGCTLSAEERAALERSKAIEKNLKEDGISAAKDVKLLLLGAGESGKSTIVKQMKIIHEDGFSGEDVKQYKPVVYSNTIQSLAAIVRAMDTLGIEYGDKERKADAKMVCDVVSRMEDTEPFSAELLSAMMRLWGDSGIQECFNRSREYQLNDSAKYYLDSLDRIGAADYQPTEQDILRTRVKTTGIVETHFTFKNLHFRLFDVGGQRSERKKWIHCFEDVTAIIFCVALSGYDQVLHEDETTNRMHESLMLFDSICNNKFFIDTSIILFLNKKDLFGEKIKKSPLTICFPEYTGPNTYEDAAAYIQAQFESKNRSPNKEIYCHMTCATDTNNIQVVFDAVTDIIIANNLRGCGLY

Row | SMILES | binding response (% of control)
1 | COc1ccc(C(=O)NC2CCN(C(=S)NCCc3ccccc3)CC2)cc1 | 91.3% (inactive)
2 | CCCC1C(c2ccccc2)C(C#N)(C#N)C2(C#N)CC1(N)NC2=O (stereo unspecified) | 152% (active)
3 | Cc1cnc(C(=O)N2CCCC(C(=O)c3ccc(C(F)(F)F)cc3)C2)cn1 (stereo unspecified) | 107% (inactive)
4 | O=C(Nc1ccn(Cc2ccc(F)cc2)n1)c1ccncc1 | 100% (inactive)
5 | Cc1cc2c(c(=O)n1Cc1ccco1)C(c1ccccc1)C(C#N)=C(N)O2 (stereo unspecified) | 101% (inactive)
6 | COc1cccc(C2c3[nH]c4ccccc4c3CCN2Cc2cccc(C)n2)c1 (stereo unspecified) | 102% (inactive)
7 | COC(=O)Cn1cc(/C=C/[N+](=O)[O-])c2ccccc21 | 102% (inactive)
8 | CC(C)N1CCC(N2CCN(Cc3cccnc3)CC2CCO)CC1 (stereo unspecified) | 100% (inactive)
9 | Cc1cccc2c1N(CCOc1ccccc1)C(=O)C2=O | 86.4% (inactive)
10 | Cc1cccc(C)c1NC(=O)Nc1ccccc1-n1ccnc1 | 99.6% (inactive)
11 | CCOC(=O)c1oc2c(CN3CCN(C)CC3)c(O)ccc2c(=O)c1-c1ccc(Br)cc1 | 318% (active)
12 | CCCn1c(SCC(=O)N2CCc3ccccc32)nnc1-c1ccncc1 | 96% (inactive)
13 | CC(C)C(O)C1CCN(Cc2nc(Cc3ccccc3Cl)no2)CC1 (stereo unspecified) | 101% (inactive)
14 | OCC1(CCc2ccccc2)CCN(Cc2ccc3nsnc3c2)CC1 | 96.7% (inactive)
15 | Cc1ccccc1NC(=O)Cn1c(=O)n(CC2CCCO2)c(=O)c2ccccc21 (stereo unspecified) | 106% (inactive)
16 | Cc1ccc(Cn2ccc(NC(=O)c3cc(C(C)C)on3)n2)cc1 | 43.9% [inhibitor] (active)
17 | Cc1ccc(S(=O)(=O)CC(=O)Nc2c(C)n(C)n(-c3ccccc3)c2=O)cc1 | 95.9% (inactive)
18 | C/C(=N\NC(=O)c1cccc(N2CCCC2=O)c1)c1ccc(N)cc1 | 102% (inactive)
19 | COc1ccc(CC(=O)N/N=C(\C)c2ccccn2)cc1 | 93.4% (inactive)
20 | CN(C)S(=O)(=O)Oc1ccccc1C(=O)Nc1ccccc1Cl | 223% (active)
21 | Cc1ccc(-c2cc(C(F)(F)F)n3ncc(C(=O)N4CCCCC4c4cccnc4)c3n2)cc1 (stereo unspecified) | 100% (inactive)
22 | Cc1cc(C)nc(/N=C2\NC(=O)CC(C(=O)O)N2c2ccc(Cl)cc2Cl)n1 (stereo unspecified) | 170% (active)
23 | CCOc1cc(NC(=O)c2ccccn2)c(OCC)cc1NC(=O)c1ccc(OC)cc1 | 107% (inactive)

Row | SMILES | binding response (% of control)
24 | COc1ccc(CC(=O)n2nc(-c3cccnc3)nc2N)cc1 | 97.3% (inactive)
25 | Cc1cc(C)n2nc(C(=O)N(C)C(c3ccccc3)c3ccccc3)nc2n1 | 99% (inactive)
26 | Cn1c(=O)c2c(n(Cc3ccccc3)c1=O)NC(=O)C2CC(=O)N1CCc2ccccc2C1 (stereo unspecified) | 13.5% [inhibitor] (active)
27 | Cc1cc(C)cc(N(CC(=O)Nc2c(C)n(C)n(-c3ccccc3)c2=O)S(C)(=O)=O)c1 | -21.3% [inhibitor] (active)
28 | CN(C)CCN=c1cc(-c2ccccc2)oc2ccc(Cl)cc12 | 155% (active)
29 | COc1ccc(N2C(=O)/C(=C\c3ccco3)N=C2SCC(N)=O)cc1Cl | 93.9% (inactive)
30 | CC(=O)c1ccc(NC(=O)CSC(=S)N2CCCC2)cc1 | 102% (inactive)
31 | O=C(O)c1ccccc1-c1ccccc1C(=O)NCc1cccnc1 | 104% (inactive)
32 | Cc1ccc(NC(=O)c2cccnc2C(=O)Nc2ccc(C)cc2)cc1 | 106% (inactive)
33 | CN1C(=O)/C(=C/c2ccc(C(=O)NC3CCCC3)cc2)Oc2ccccc21 | 98.8% (inactive)
34 | COCCNc1nc2nonc2nc1N(C)Cc1ccc(C)cc1 | 101% (inactive)
35 | CCc1nnc(NS(=O)(=O)c2ccc(NC(=S)NC(=O)c3cccs3)cc2)s1 | 96.9% (inactive)
36 | CCOC(=O)c1ccc(N2C(=O)CC(N3CCN(C(=O)c4ccccc4)CC3)C2=O)cc1 (stereo unspecified) | 99.4% (inactive)
37 | COCCN(CCOC)S(=O)(=O)c1ccc(/C(O)=C(\C#N)c2nc3ccccc3[nH]2)cc1 | 104% (inactive)
38 | Nn1c(SCC(=O)Nc2nccs2)nncc1=O | 102% (inactive)
39 | O=C(CC1SC(=Nc2ccccc2F)N(CCN2CCOCC2)C1=O)Nc1ccc(F)cc1F (stereo unspecified) | 87% (inactive)
40 | O=C(NCC1COc2ccccc2O1)C1(c2ccccc2)CCCC1 (stereo unspecified) | 103% (inactive)
41 | CS/C(=C\[N+](=O)[O-])Nc1ccc(C)cc1 | 106% (inactive)
42 | Cc1ccc(N(CC(O)CN2CCCC2)S(=O)(=O)c2ccccc2)cc1 (stereo unspecified) | 99.4% (inactive)
43 | CCN(CC)CCOC(=O)c1ccc(NC(=O)CNC(=O)c2ccccc2)cc1 | 98.5% (inactive)
44 | CC(C)(C)CN1CCNC(=O)C1CC(=O)NC1Cc2ccccc2C1 (stereo unspecified) | 85.9% (inactive)
45 | O=C(CCCCCn1c(=O)[nH]c2ccccc2c1=O)NCCc1c[nH]c2ccccc12 | 102% (inactive)
46 | Cc1ccccc1CS(=O)(=O)CC1(O)CCN(C(=O)c2cccc(C(F)(F)F)c2)CC1 | 157% (active)

Row | SMILES | binding response (% of control)
47 | CN1CCN(CCCCOc2ccccc2-c2ccccc2)CC1 | 102% (inactive)
48 | Cc1ccccc1CN1CCN(C(=O)c2cccc(F)c2)CC1 | 105% (inactive)
49 | Fc1ccc(COc2cccc(-c3n[nH]c(=S)o3)c2)cc1 | 103% (inactive)
50 | C=CCN1C2CCCC1CC(NC(=S)Nc1cccc(OC)c1)C2 (stereo unspecified) | 102% (inactive)
51 | CN(CC(=O)NC1CCCCC1)S(=O)(=O)c1cccc2cccnc12 | 241% (active)
52 | CN(CC(=O)NC1CCCCC1)S(=O)(=O)c1ccc(Br)s1 | 99.1% (inactive)
53 | S=C1Nc2cc(Cl)ccc2Sc2ccccc21 | 100% (inactive)
54 | CCOc1ccccc1NC(=O)c1cc(S(=O)(=O)N2CCC3(CC2)OCCO3)ccc1F | 15.2% [inhibitor] (active)
55 | FC(F)Oc1ccccc1C1CC(c2ccc(Br)s2)Nc2ncnn21 (stereo unspecified) | 163% (active)
56 | COc1cc(C2/C(=C(\O)c3ccc4c(c3)CC(C)O4)C(=O)C(=O)N2Cc2ccco2)ccc1O (stereo unspecified) | 17.7% [inhibitor] (active)
57 | CCCCOC(=O)Cn1c(=O)n(CC(=O)OCCCC)c2cc(C)ccc21 | 103% (inactive)
58 | COCCn1c(C)cc(C(=O)COC(=O)/C=C/c2cccc(OC)c2)c1C | 92.8% (inactive)
59 | Cc1ccc(N2C(=O)C3C(c4ccccc4)(C2=O)C3(c2ccccc2)c2ccccc2)cc1 (stereo unspecified) | 14.4% [inhibitor] (active)
60 | FC(F)(F)c1cccc(Cc2noc(CN3CCC(N4CCCCC4)CC3)n2)c1 | 104% (inactive)
61 | Cc1ccc(S(=O)(=O)/N=C(/Nc2ccc3[nH]c(=O)[nH]c3c2)c2ccccc2)cc1 | 104% (inactive)
62 | CN(C)c1ccc2c(=O)[nH][nH]c(=O)c2c1 | 104% (inactive)
63 | CC(C)(O)C#Cc1ccc(C(=O)N2CCC(C(N)=O)(N3CCCCC3)CC2)cc1 | 101% (inactive)
64 | CCCC(=O)n1nc(-c2ccccc2)nc1N | 23.4% [inhibitor] (active)
65 | CN(C)CCn1c(=S)[nH]c2ccc(Cl)cc2c1=O | 97.9% (inactive)
66 | Cc1ccc(CN2CCN(Cc3ccccc3-c3ccco3)CC2CCO)o1 (stereo unspecified) | 90.6% (inactive)
67 | O=C(COC(=O)CCc1ccc(S(=O)(=O)N2CCOCC2)cc1)Nc1cccc(Cl)c1 | 99.8% (inactive)
68 | COC(=O)CNC(=O)c1ccc(OC2CCN(C(=O)C3CC3)CC2)cc1 | 105% (inactive)
69 | Cc1ccc(NC(=O)CN2CCCCC2)c2c1CC(C)(C)O2 | 103% (inactive)

Row | SMILES | binding response (% of control)
70 | CN1CCNC(=O)C1CC(=O)NCCC1=CCCCC1 (stereo unspecified) | 96.7% (inactive)
71 | O=C(NC1CC1)c1cccc(Br)c1 | 102% (inactive)
72 | CCN1CCN(Cc2c(O)ccc3c(=O)c(-c4ccc(OC)c(OC)c4)c(C(F)(F)F)oc23)CC1 | 97.2% (inactive)
73 | CC(=O)Nc1ccc(NC(=O)COc2ccccc2C(=O)Nc2cccc(Cl)c2Cl)cc1 | 94.1% (inactive)
74 | CN(CCc1ccccn1)C(=O)CCC1CCCN(Cc2ccccc2OC(F)F)C1 (stereo unspecified) | 102% (inactive)
75 | CC(=O)c1ccc(NC(=O)C(C)N(C)CC(=O)Nc2ccccc2Cl)cc1 (stereo unspecified) | 98.2% (inactive)
76 | CC1(C)CC(=O)C(CC(=O)N2CCC(Cc3ccccc3)CC2)C(=O)C1 | 106% (inactive)
77 | O=C(Nc1ccccc1Cl)c1ccccc1S(=O)(=O)c1ccccc1[N+](=O)[O-] | 90.2% (inactive)
78 | CCOc1ccc(CN2CCN(Cc3ccc(C)o3)CC2CCO)cc1 (stereo unspecified) | 98.7% (inactive)
79 | CN1CCN(S(=O)(=O)c2ccc(N3CCN(S(=O)(=O)c4cccs4)CC3)nc2)CC1 | 95.4% (inactive)
80 | COC(=O)c1cc2n(n1)CCCNC2=O | 106% (inactive)
81 | CSc1ccc(CN2C(=O)NC3(CCCCCC3)C2=O)cc1 | 219% (active)
82 | O=C(Cc1c[nH]c2ccccc12)OCCOC(=O)Cc1c[nH]c2ccccc12 | 95% (inactive)
83 | COc1ccc(Br)cc1/C=N/NC(=O)c1cccc(S(=O)(=O)N2CCOCC2)c1 | 112% (inactive)
84 | CCn1c(=N)n(CC(=O)c2cccc(OC)c2)c2ccccc21 | 96.8% (inactive)
85 | CCCCCCCNc1nc(Cl)nc(NCCO)n1 | 93.6% (inactive)
86 | c1ccc2c(NC3C4CC5CC(C4)CC3C5)nc(N3CCOCC3)nc2c1 (stereo unspecified) | 100% (inactive)
87 | Cc1c(CN2CCCC(C(=O)c3cccc(Cl)c3)C2)c(=O)n(-c2ccccc2)n1C (stereo unspecified) | 230% (active)
88 | COc1cccc(-n2nc(C(=O)N3CCN(Cc4ccccc4)CC3)c3ccccc3c2=O)c1 | 98.7% (inactive)
89 | CC(C)CC(CC(C)C)=NNC(=O)c1ccc(CSc2nncn2C)cc1 | 99.5% (inactive)
90 | CCC(C)CN1CCC(CO)(Cc2ccccc2Cl)CC1 (stereo unspecified) | 103% (inactive)
91 | Cc1cc(NC(=O)COc2ccc(Cl)cc2Cl)n(CCC#N)n1 | 93.9% (inactive)
